Experimental data reported in PubChem BioAssay (NCATS).
“And” between values parts separate entries of the source, which are not always exact repeats. Equal entries are not always repeated. Results filed as inconclusive are left out. The source made the active and inactive calls. The call rests on the fitted dose curve; in most records, active means well fitted curve in the direction sought with a large enough effect; inconclusive means small, poorly fitted or top-dose-only effect, or another doubt; inactive means no such curve, though single readings can be large; an effect the other way counts as inactive or inconclusive.

Legend:
[1] = Viability qHTS for spleen associated tyrosine kinase inhibitor (SYKi) naive MV4-11 cells (AID 1963823); further: nearly all actives have a fitted effect of over 40% in size
Summary of the method: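 Cells: MV4-11, SYK inhibitor naive, 500 per well. Treatment: library compounds, 72 hr, 37 C, 5% CO2. Read-out: CellTiter-Glo luminescence after 10 min RT.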

[2] = Viability qHTS for spleen associated tyrosine kinase inhibitor (SYKi) drug resistant MV4-11 cells (AID 1963824); further: nearly all actives have a fitted effect of over 35% in size
Summary of the method: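 CellTiter-Glo luminescence, read 10 min after reagent addition, reports viability after a 72 hr compound exposure. Cells are an MV4-11 line made resistant to SYK inhibition, seeded at 500 per well onto compound-containing plates.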

[3] = Quantitative highthroughput screen to assess conditional lethalithy of NOMO1 cells grown in RPMI1640 with untreated serum (RPMI+s) (AID 1963876); further: nearly all actives have a fitted effect of over 35% in size;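 on Viability: 100% = DMSO wells and 0% = empty wells without cells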
Summary of the method: (§1)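 Each medium arm—HPLM with 10% dialyzed FBS, or RPMI1640 with 5 mM glucose and 10% untreated or dialyzed FBS—was screened against an 11-point, 3-fold compound titration for 48 h at 37 °C, with CellTiter-Glo luminescence as endpoint.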

[4] = Quantitative highthroughput screen to assess conditional lethalithy of NOMO1 cells grown in RPMI1640 with dialyzed fetal bovine serum (RPMI+ds) (AID 1963877); further: nearly all actives have a fitted effect of over 30% in size;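 on Viability: series mostly up to about 46 µM; 100% = DMSO control wells and 0% = empty wells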
Summary of the method: as §1

[5] = Quantitative highthroughput screen to assess conditional lethalithy of NOMO1 cells grown in Human Plasma-Like Medium with dialyzed fetal bovine serum (HPLM+ds) (AID 1963878); further: nearly all actives have a fitted effect of over 35% in size;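 on Viability: 100% = DMSO wells and 0% = empty wells on each plate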
Summary of the method: as §1

[6] = Quantitative highthroughput screen to assess conditional lethalithy of P12 Ichikawa cells grown in RPMI1640 with dialyzed fetal bovine serum (RPMI+ds) (AID 1963880); conditions: Potency: P12-Ichikawa viability; further: nearly all actives have a fitted effect of over 35% in size;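 on Viability: 100% = DMSO wells and 0% = empty wells on each plate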
Summary of the method: as §1

[7] = Cellular viability qHTS for adrenocortical cancer (ACC) cell line NCI-H295R (AID 1963990); further: nearly all actives have a fitted effect of over 60% in size
Summary of the method: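 Readout: CellTiter-Glo luminescence, 20 min RT. Exposure: 48 h, 37C/5% CO2. Cells: NCI-H295R, ITS-DMEM serum-free. Range: up to 46 uM. Analysis: 4PL fit, IC50 plus efficacy.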

[8] = Quantitative highthroughput screen to assess conditional lethalithy of P12 Ichikawa cells grown in RPMI1640 with untreated serum (RPMI+s) (AID 1963881); conditions: Potency: viability; further: nearly all actives have a fitted effect of over 35% in size;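 on Viability: series mostly up to about 46 µM; 100% = DMSO wells and 0% = empty wells without cells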
Summary of the method: as §1

[9] = Quantitative highthroughput screen to assess conditional lethalithy of SEM cells grown in Human Plasma-Like Medium with dialyzed fetal bovine serum (HPLM+ds) (AID 1963882); further: nearly all actives have a fitted effect of over 35% in size; on Viability: series mostly up to about 46 µM
Summary of the method: as §1

[10] = Quantitative highthroughput screen to assess conditional lethalithy of SEM cells grown in RPMI1640 with unreated serum (RPMI+s) (AID 1963883); further: nearly all actives have a fitted effect of over 35% in size;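 on Viability: 100% = DMSO wells and 0% = empty wells without cells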
Summary of the method: as §1

[11] = Quantitative highthroughput screen to assess conditional lethalithy of SEM cells grown in RPMI1640 with dialyzed fetal bovine serum (RPMI+ds) (AID 1963884); further: nearly all actives have a fitted effect of over 35% in size;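 on Viability: series mostly up to about 46 µM; 100% = DMSO control wells and 0% = empty wells without cells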
Summary of the method: as §1

[12] = Cellular viability qHTS for adrenocortical cancer (ACC) cell line SW-13 (AID 1963989); conditions: SW-13 ACC cells viability, CellTiter-Glo, 48 h; activity (max response): active compounds read low; further: nearly all actives have a fitted effect of over 65% in size;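 on activity (max response): cells grown in serum-free medium with ITS supplement; on the % scale 0 is the no-effect control and ±100 the full control effect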
Summary of the method: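 Compound titrations (up to 46 uM final, in DMSO) were applied to SW-13 cells for 48 h at 37C/5% CO2. Reading used CellTiter-Glo after 20 min at room temperature; fitted curves yielded IC50 and efficacy.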

[13] = Quantitative highthroughput screen to assess conditional lethalithy of P12 Ichikawa cells grown in Human Plasma-Like Medium with dialyzed fetal bovine serum (HPLM+ds) (AID 1963879); conditions: Potency: viability; further: nearly all actives have a fitted effect of over 35% in size; on Viability: series mostly up to about 46 µM
Summary of the method: as §1
Potency means the concentration at half of the fitted maximal effect.

O=C(O)c1ccc(-c2c[nH]c3ncc(-c4ccccc4)cc23)cc1C1CCCC1
inactive: Potency [3] | Potency [4] | Potency [5] | Potency [7]
active: Potency [1] 1.18 µM | Potency [2] 651 nM and 2.35 µM | Potency [6] 6.62 µM

CC(C)(C)OC(=O)Nc1ccc(-c2cc(C(=O)NCCCCCCC(=O)NO)no2)cc1
active: Potency [1] 1.48 µM | Potency [2] 1.48 µM | Potency [3] 8.33 µM | Potency [4] 9.35 µM | Potency [5] 8.33 µM | Potency [6] 1.05 µM | Potency [8] 2.35 µM | Potency [9] 3.72 µM | Potency [10] 1.48 µM | Potency [11] 1.32 µM | Potency [12] 15.8 µM | Potency [7] 2.82 µM

O=C(O)c1ccc2c(c1)nc(Nc1cccc(Cl)c1)c1ccncc12
active: Potency [1] 1.84 µM and 1.32 µM | Potency [2] 1.64 µM and 1.66 µM | Potency [3] 5.9 µM | Potency [4] 7.43 µM | Potency [5] 4.69 µM | Potency [6] 5.9 µM | Potency [8] 4.69 µM | Potency [12] 3.55 µM | Potency [7] 2.51 µM

C[C@@H]1C(=O)O[C@H]2CC34[C@H]5C[C@@H](C(C)(C)C)C36[C@H](OC(=O)[C@@H]6O)O[C@@]4(C(=O)O5)[C@]21O (stereo not given in full)
inactive: Potency [1] | Potency [2] | Potency [3] | Potency [4] | Potency [5] | Potency [6] | Potency [8] | Potency [11] | activity (max response) [12] -23.3% | Potency [7]

Cc1cc(Nc2ncc(Cl)c(Nc3ccccc3S(=O)(=O)C(C)C)n2)c(OC(C)C)cc1C1CCNCC1
active: Potency [1] 2.59 µM | Potency [2] 2.31 µM and 2.35 µM | Potency [3] 18.6 µM | Potency [4] 18.6 µM | Potency [5] 13.2 µM | Potency [6] 23.4 µM | Potency [8] 26.3 µM | Potency [9] 14.8 µM | Potency [11] 16.6 µM | Potency [12] 15.8 µM | Potency [7] 2.24 µM

CN1c2cc(O)c(N=NC(N)=O)cc2CC1S(=O)(=O)O (stereo not given)
inactive: Potency [1] | Potency [2] | Potency [3] | Potency [4] | Potency [5] | Potency [6] | Potency [8] | Potency [9] | Potency [10] | Potency [11] | activity (max response) [12] 12.8% | Potency [7]

N#Cc1c(C2CCNCC2)cc(-c2c(O)cccc2OCC2CC2)nc1N
active: Potency [1] 5.9 µM | Potency [2] 6.61 µM | Potency [12] 28.2 µM | Potency [7] 11.2 µM
inactive: Potency [3] | Potency [4] | Potency [5] | Potency [6] | Potency [8]

CCN1CCN(c2ccc(Nc3cc(N(C)C(=O)Nc4c(Cl)c(OC)cc(OC)c4Cl)ncn3)cc2)CC1
active: Potency [1] 2.63 µM | Potency [2] 1.86 µM | Potency [3] 5.26 µM | Potency [4] 7.43 µM | Potency [5] 3.32 µM | Potency [9] 4.18 µM | Potency [10] 2.09 µM | Potency [11] 2.64 µM
inactive: activity (max response) [12] -7.03% | Potency [7]

N=c1ccn2c(n1)O[C@H]1[C@@H](O)[C@@H](CO)O[C@H]12
inactive: Potency [7]
active: Potency [1] 2.95 µM | Potency [2] 3.32 µM | Potency [3] 2.96 µM | Potency [4] 1.48 µM | Potency [13] 0.132 µM | Potency [6] 0.132 µM | Potency [8] 0.118 µM | Potency [9] 0.132 µM | Potency [10] 0.132 µM | Potency [11] 0.0935 µM

NCC(=O)Nc1ccc(-n2nc(C(F)(F)F)cc2-c2ccc3c(ccc4ccccc43)c2)cc1
active: Potency [1] 5.8 µM and 5.9 µM | Potency [2] 2.91 µM and 4.68 µM | Potency [4] 9.35 µM | Potency [13] 2.96 µM | Potency [6] 2.96 µM
inactive: Potency [3] | Potency [9] | Potency [10]

COc1cc(N2CCC(O)CC2)ccc1Nc1cc(Nc2ccccc2S(=O)(=O)C(C)C)c2cc[nH]c2n1
inactive: Potency [3] | Potency [4] | Potency [13] | Potency [6] | Potency [8] | activity (max response) [12] -1.42% | Potency [7]
active: Potency [1] 16.4 µM and 10.5 µM | Potency [2] 20.6 µM and 14.8 µM

N#Cc1ccnc(Nc2cc(C3CCN(C4COC4)CC3)cc(N3CCC(F)(F)C3)n2)c1
active: Potency [1] 1.16 µM and 118 nM | Potency [2] 2.06 µM and 235 nM | Potency [3] 13.2 µM | Potency [4] 13.2 µM | Potency [5] 14.8 µM | Potency [9] 13.2 µM | Potency [10] 13.2 µM | Potency [11] 9.33 µM | Potency [12] 15.8 µM | Potency [7] 10 µM

C=CC(=O)Nc1cc2c(Nc3ccc(F)c(Cl)c3)ncnc2cc1C#CC(C)(C)N1CCN(C)CC1
active: Potency [1] 0.59 µM | Potency [2] 0.517 µM | Potency [3] 9.35 µM | Potency [4] 5.26 µM | Potency [13] 5.26 µM | Potency [6] 5.26 µM | Potency [8] 5.9 µM | Potency [9] 2.96 µM | Potency [10] 2.96 µM | Potency [11] 3.32 µM | Potency [12] 3.16 µM | Potency [7] 3.16 µM

CNC(=O)c1ccc(Nc2ncc(C(F)(F)F)c(NCc3nccnc3N(C)S(C)(=O)=O)n2)cc1
inactive: Potency [3] | Potency [4] | Potency [13] | Potency [6] | Potency [8]
active: Potency [1] 130 nM and 332 nM | Potency [2] 291 nM and 525 nM | Potency [9] 1.48 µM | Potency [10] 1.05 µM | Potency [11] 0.933 µM | Potency [7] 7.94 µM

Cn1cnc(=N)c2[nH]cnc21
inactive: Potency [1] | Potency [2] | activity (max response) [12] 5.87% | Potency [7]
active: Potency [3] 7.43 µM | Potency [4] 6.62 µM | Potency [13] 7.43 µM | Potency [6] 7.43 µM | Potency [8] 7.43 µM | Potency [9] 3.32 µM | Potency [10] 2.35 µM | Potency [11] 3.32 µM

CCN(CC)C(=S)SSC(=S)N(CC)CC
active: Potency [1] 1.57 µM | Potency [2] 1.4 µM and 5.31 µM and 833 nM | Potency [3] 2.96 µM | Potency [4] 2.96 µM | Potency [13] 2.96 µM | Potency [6] 2.96 µM | Potency [8] 2.96 µM | Potency [9] 0.833 µM | Potency [10] 1.05 µM | Potency [11] 0.662 µM | Potency [12] 16.4 µM and 25.1 µM | Potency [7] 44.7 µM
